Bioassay records: PubChem BioAssay, National Center for Advancing Translational Sciences (NCATS)
Rows were chosen to be rich in hits. Some 1.8% of all compounds tested hit in one or more screens of this group.
IkB sig inh: IkB Signaling | actives 0.04% (n = 110,000) | ABC-DLBCL IkBa-CBG/CBR dual luciferase ratio, 4 h; response scale: scaled: untreated 0%, proteasome inhibitor 100% | AID 445, 2006 | Potency, µM (highest dose often 57.1 µM), without a hit: at the top dose IkBa stabilization activation; active = well fitted curve in the direction sought with a large enough effect in the signal ratio, not every such curve was filed as active; inconclusive = small, poorly fitted or top-dose-only effect, or a change in a side signal; the % refers to the signal ratio;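 also: the direction sought is a rising ratio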
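In this assay, an IκBα–CBG68 fusion accumulates when IKK-driven degradation is blocked; native CBR normalizes for cell number. OCI-Ly3 cells were treated 4 h with compound and doxycycline, then green and red light read after Chroma-Glo addition.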
p53ts 39C kill: qHTS Screen for Compounds that Selectively Target Cancer Cells with p53 Mutations: Cytotoxicity of p53ts Cells at the Nonpermissive Temperature; H1299-p53A138V viability at 39C, ATP luminescence, 24 h; Potency, µM (top dose mostly 46.1 µM), without a hit: at the highest dose activity change, negative = cell killing, usual class: cytotoxic; actives 1.5% (n = 130,000); AID 902, 2007; also: % is scaled to controls: 0 for no effect and ±100 for the full control effect; nearly all actives have a fitted effect of over 55% in size
Imprint erasure: qHTS Assay for Compounds that Induce Erasure of Genomic Imprints; AID 1948, 2009; Potency, µM (titrated, usually from 60.7 µM), for inactives: at the top dose activity change, positive = activation, actives largely listed as activators; actives 0.02% (n = 110,000); mouse ES Peg3-LacZ reporter, beta-gal luminescence, 40 h
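Readout: BetaGlo luminescence (5 min, room temp) for LacZ from the normally silent maternal Peg3 allele in female Peg3LacZ-Neo ES cells. Cells 300/well, 40 h, 37C, 5% CO2. Data normalized per plate to negative controls.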
p53ts 32C kill: qHTS Screen for Compounds that Selectively Target Cancer Cells with p53 Mutations: Cytotoxicity of p53ts Cells at the Permissive Temperature | H1299-p53A138V at 32C, ATP luminescence viability, 24 h | Potency, µM (titrated, usually from 46.1 µM), for inactives: top-dose activity change, negative = cytotoxicity, hits mostly cytotoxic | actives 0.93% (n = 130,000);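 also: 0% = DMSO and -100% = full killing by reference compound; nearly all actives have a fitted effect of over 55% in size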
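Cells: H1299 p53ts (A138V), 600/well, pre-incubated 16–30 h at 37C. Cpd up to 46 uM, 24 h, 32C. Readout: ATPlite luminescence, 20 min RT. Normalization: DMSO vs tamoxifen 100 uM. AC50 by Hill equation.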
Starred values were filed as active, the others as inactive; ? = inconclusive; / = no result given; [ ] = another dose, or the depositor's remark. Unless noted, calls follow the shape of the dose curve; as a rule, active = well fitted curve in the direction sought with a large enough effect; inconclusive = small, poorly fitted or top-dose-only effect, or another doubt; inactive = no such curve, though single readings can be large; an effect the other way counts as inactive or inconclusive. Potency is read from the fitted curve at half-maximal effect.

SMILES	IkB sig inh	p53ts 39C kill	Imprint erasure	p53ts 32C kill
CC(=O)Nc1cccc(-c2nnc(SCC(=O)c3cc([N+](=O)[O-])ccc3Br)o2)c1	?	?	-19.5%[10.9 µM]	-22.2%
O=C1C(C=Nc2ccccc2O)=C(O)c2ccccc21	?	?	-75.3%	10µM*
CCCCN(CC)S(=O)(=O)c1ccc(C(=O)Nc2nnc(CSC)o2)cc1	4.6%	25.1µM*	-29.8%	-25.6%
CN(C)c1ccc(-c2nc(-c3cccs3)c(-c3cccs3)[nH]2)cc1	?	?	-15.7%[10.9 µM]	13.0%
Cc1cc2n(n1)CCCN2C(=O)Nc1ccccc1F	1.0%	9.1%	11.7%[10.9 µM]	4.7%
CC(C)CO/N=C1/[C@H]2O[C@@H]2[C@@H](O)[C@H]2[C@H]1CCn1c(=O)n(-c3ccccc3)c(=O)n12	/	-1.5%[9.22 µM]	/	14.6%[9.22 µM]
CCc1ccc(C(=O)c2cn(CC(=O)Nc3ccc4c(c3)OCO4)c3ccc(OC)cc3c2=O)cc1	?	-3.1%	-3.7%[10.9 µM]	-0.9%
CCc1ccc(NC(=O)C2CCCN(S(=O)(=O)c3cccc4cccnc34)C2)cc1 (stereo not drawn)	?	-11.2%	?	10.6%
CS(=O)(=O)c1ncc(Cl)c(C(=O)N2CCN(c3cccc(Cl)c3)CC2)n1	?	2.51µM*	-40.7%[10.9 µM]	12.6µM*
Brc1ccc(-c2nc(-c3ccccn3)no2)o1	?	6.31µM*	-94.9%	7.94µM*
Cc1cc(C(=O)CN2C(=O)c3ccccc3S2(=O)=O)c(C)n1-c1ccccc1	?	7.94µM*	-60.6%	12.6µM*
CCN(CC)c1ccc(NC(=O)Nc2cccc(C(C)=O)c2)cc1	?	12.6µM*	-11.5%	12.6µM*
CCc1nnc(NC(=O)c2c(OC)cccc2OC)s1	0.7%	3.7%	-1.6%	6.0%
COc1cccc(-c2nc(NC3CCNCC3)c3ccccc3n2)c1	-2.2%[11.4 µM]	15.8µM*	1.0%	?
COC(=O)c1nn(-c2ccc(-c3ccccc3)cc2)cc1O	?	?	-85.6%	7.94µM*
COc1ccc(C2CC(c3c(O)cc(C)oc3=O)=NCCS2)c(OC)c1 (stereo not drawn)	-1.4%	2.51µM*	-16.5%	3.98µM*
COc1ccc(NC(=O)CCS(=O)(=O)c2nc(-c3ccc4c(c3)OCO4)cc(C(F)(F)F)n2)cc1	?	-113.6%	-7.7%[10.9 µM]	?
Cc1ccc(S(=O)(=O)/C=C\C#N)cc1	?	12.6µM*	-78.3%	12.6µM*
CC(=O)N1CCC[C@@]2(CCN(Cc3ccc(C#N)cc3)C2)C1	-0.7%[11.4 µM]	2.6%	/	-6.8%
COC(=O)[C@H](C)NC(=O)C/C=C\[C@@H](C)[C@@H](CO)OC	/	5.6%[9.22 µM]	/	3.8%[9.22 µM]
CC(=O)C1CCC2C3CC(C)C4=CC(=O)CC[C@@]4(C)C3C(O)C[C@@]12C (stereo partly drawn)	/	-22.6%	-8.5%	6.3%
CCOc1ccc(-n2c(=O)c3sc4ccccc4c3n(Cc3ccc(F)cc3)c2=O)cc1	-0.9%	?	-7.7%[10.9 µM]	-3.5%
CSC(N)=NCCC[C@@H](N)C(=O)O	1.0%	5.3%	/	0.9%
CCOc1ccc(CNc2cc(C)nc3nc(-c4cccc(C)c4)nn23)cc1OC	?	7.94µM*	-12.4%[10.9 µM]	-28.0%
COc1ccc(NC(=O)CSc2nnc(NC(=O)Nc3ccc(OC)cc3)s2)cc1	1.5%	?	-4.7%[10.9 µM]	-4.1%
SMILES	IkB sig inh	p53ts 39C kill	Imprint erasure	p53ts 32C kill
CCc1nnc(NC(=O)c2nc(SCc3ccccc3F)ncc2Cl)s1	?	-18.2%	-6.5%[10.9 µM]	3.7%
CSc1ncnc2c1ncn2C1OC(CO)C(O)C1O (stereo not drawn)	/	10µM*	?	?
O=C(/C=C\Nc1cccc(F)c1)c1ccc2c(c1)OCO2	?	10µM*	-83.3%	3.98µM*
C=C1CC[C@@H](O)C/C1=C/C=C1\CCC[C@]2(C)[C@@H]1CC[C@H]2[C@@H](C)/C=C\[C@@H](C)C(C)C	2.3%[11.4 µM]	/	/	/
CCN(C(=O)c1cc2c(=O)oc3ccccc3c2s1)c1ccc(C)c(C)c1	?	-8.0%	-8.7%[10.9 µM]	-10.3%
CCOc1ccccc1NC(=O)c1c(NC(=O)c2cccc(C)c2)sc2c1CCCC2	2.6%	2.2%	-8.8%[10.9 µM]	0.2%
O=C(CSc1c2c(nc3cc(Cl)ccc13)CCCC2)N1CCN(c2ccccc2)CC1	?	25.1µM*	-16.8%[10.9 µM]	?
CS(=O)(=O)c1ncc(Cl)c(C(=O)Nc2ccc(N3CCOCC3)cc2)n1	?	?	-72.7%	12.6µM*
Cc1ccc(C)c(N2CCN(C(=O)CN3C(=O)CSc4c3c(C)nn4-c3ccccc3)CC2)c1	?	-11.9%	-5.3%[10.9 µM]	6.7%
Cn1c(=O)c2[nH]c([C@@H]3CC(=O)C[C@H](c4nc5c([nH]4)c(=O)n(C)c(=O)n5C)N3)nc2n(C)c1=O	-1.6%[11.4 µM]	5.6%[9.22 µM]	-1.9%[10.9 µM]	4.9%[9.22 µM]
COc1ccc(CCNC(=O)c2ccc3c(c2)N=C(C)c2ccccc2S3)cc1OC	?	-0.4%	-7.4%[10.9 µM]	7.0%
O=C(COc1ccc(Cl)cc1)Nc1ccc(Cl)cn1	8.9%	-4.6%	-19.4%	-21.3%
O=C(O)C1CCCCC1C(=O)OCCCCOC(=O)C1CCCCC1C(=O)O (stereo not drawn)	-1.4%	3.3%	4.4%	-4.5%
COc1ccccc1-c1cc(C(F)(F)F)nc(S(=O)(=O)CCCC(=O)Nc2cc(OC)c(OC)c(OC)c2)n1	-7.5%	5.01µM*	-38.5%[10.9 µM]	6.31µM*
CCc1ccc(NC(=O)Cn2cc(S(=O)(=O)c3ccc(F)cc3)c(=O)c3cc(OC)ccc32)cc1	9.5%	12.6µM*	-4.9%[10.9 µM]	?
CCc1ccc2c(c1)NC(c1cccnc1)=NC(c1ccc(C(C)(C)C)cc1)=N2	?	-26.1%	-9.5%[10.9 µM]	-0.3%
CC1CCN(c2nc(-c3ccncc3)nc3ccccc23)CC1	?	37.3%	-14.0%	6.0%
COc1ccccc1CCNC(=O)CCCn1c(=O)c2cccn2c2cccnc21	-0.6%	-9.4%	14.8%[10.9 µM]	-6.9%
COc1cccc2sc(NC(=O)c3ccc4c(c3)OCCO4)nc12	?	5.01µM*	-15.8%[10.9 µM]	?
